Measurements: PubChem BioAssay AID376 (PDSP, 2006)
Hit rate of the full screen: of about 2,000 compounds, about 250 (12%) were called active. This excerpt belongs to a sample that is enriched for actives. Values without a mark were called inactive. Rule as the data show it: active = hERG blockade below about -20% or above about 20%; inactive = in between.

What follows are compounds tested against Voltage-gated inwardly rectifying potassium channel KCNH2 (Homo sapiens) (UniProt Q12809) (assay: KCNH2 potassium channel function modulators, cell-based (AID 376;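 also: 0% = buffer alone and 100% = reference blocker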)). Conditions: hERG-expressing cells, channel activity single-concentration screen; concentration not given here.
Chain of Voltage-gated inwardly rectifying potassium channel KCNH2 (Homo sapiens) (Q12809 whole entry, looked up): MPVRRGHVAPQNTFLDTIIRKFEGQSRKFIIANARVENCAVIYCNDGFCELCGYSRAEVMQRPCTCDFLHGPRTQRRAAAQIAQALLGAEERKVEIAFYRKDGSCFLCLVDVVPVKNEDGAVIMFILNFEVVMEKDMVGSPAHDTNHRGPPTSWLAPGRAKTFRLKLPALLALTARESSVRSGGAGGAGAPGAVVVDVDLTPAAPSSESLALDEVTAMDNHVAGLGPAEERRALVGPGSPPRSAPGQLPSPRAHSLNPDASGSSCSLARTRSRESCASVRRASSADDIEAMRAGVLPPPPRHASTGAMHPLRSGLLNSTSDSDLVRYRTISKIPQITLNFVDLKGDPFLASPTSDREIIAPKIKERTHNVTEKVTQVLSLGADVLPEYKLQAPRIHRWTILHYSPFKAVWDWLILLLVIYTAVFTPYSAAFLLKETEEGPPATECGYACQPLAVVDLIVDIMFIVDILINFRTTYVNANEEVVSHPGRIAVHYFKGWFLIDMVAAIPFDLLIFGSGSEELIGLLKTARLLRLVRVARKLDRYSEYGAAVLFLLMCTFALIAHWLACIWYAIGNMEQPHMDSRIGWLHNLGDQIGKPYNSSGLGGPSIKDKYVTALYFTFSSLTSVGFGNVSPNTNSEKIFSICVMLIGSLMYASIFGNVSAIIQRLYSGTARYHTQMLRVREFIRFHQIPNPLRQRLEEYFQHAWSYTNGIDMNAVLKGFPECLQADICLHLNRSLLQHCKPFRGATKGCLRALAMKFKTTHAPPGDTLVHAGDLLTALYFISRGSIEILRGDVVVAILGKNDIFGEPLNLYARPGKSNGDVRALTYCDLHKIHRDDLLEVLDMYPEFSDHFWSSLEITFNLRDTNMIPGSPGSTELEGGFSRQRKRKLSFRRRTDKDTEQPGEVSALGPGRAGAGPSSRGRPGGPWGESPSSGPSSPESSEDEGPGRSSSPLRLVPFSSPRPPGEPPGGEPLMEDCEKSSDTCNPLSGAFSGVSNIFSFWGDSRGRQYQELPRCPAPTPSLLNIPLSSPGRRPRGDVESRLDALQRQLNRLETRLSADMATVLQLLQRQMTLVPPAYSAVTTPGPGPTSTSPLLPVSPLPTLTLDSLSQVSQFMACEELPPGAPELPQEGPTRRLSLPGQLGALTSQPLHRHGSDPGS

| SMILES | hERG blockade |
| --- | --- |
| O=C(O)C(=Cc1ccccc1)Cc1ccccc1 | -1.14% |
| Cn1c(=O)c2[nH]c(CCCCc3nc4c([nH]3)c(=O)n(C)c(=S)n4C)nc2n(C)c1=S | -1.88% |
| O=C1c2ccccc2C(=O)N1c1ccc(Cc2ccc(N3C(=O)c4ccccc4C3=O)cc2)cc1 | -0.893% |
| NCCCc1ccc2oc3ccccc3c2c1 | 29.2% (active) |
| O=C(CC(=O)c1ccncc1)c1ccccc1 | 10.3% |
| CC(CCC(=O)O)C1CCC2C3CCC4CC(O)CCC4(C)C3CC(O)C12C (configuration not stated) | 2.74% |
| COc1ccc2cc1Oc1ccc(cc1)CC1c3cc(c(OC)cc3CCN1C)Oc1c(OC)c(OC)cc3c1C(C2)N(C)CC3 (configuration not stated) | 70.1% (active) |
| Cc1ccc(N2CCN(CCC(=O)O)CC2)cc1 | -0.109% |
| CC1(C)SC2C(NC(=O)C3(N)CCCCC3)C(=O)N2C1C(=O)O (configuration not stated) | -8.47% |
| Cc1nc2sc3c(c2c(=O)[nH]1)CCCC3 | -7.98% |
| Cc1ccc(C2(C)CCC(=NN=C3CCC(C)(c4ccc(C)c(C)c4)c4cc(C)c(C)cc43)c3cc(C)c(C)cc32)cc1C (configuration not stated) | 5.6% |
| COC(=O)CCC(C)C1CCC2C3CCC4CC(O)CCC4(C)C3CCC12C (configuration not stated) | 3.2% |
| CN(C)CCNCCN | 4.72% |
| C[N+]1(CC[N+]2(C)CCCC2c2cccnc2)CCCC1c1cccnc1 (configuration not stated) | 23.3% (active) |
| Oc1cccc2ccc(SSc3ccc4cccc(O)c4n3)nc12 | 0.631% |
| Cc1ccc2nc(NN=Cc3cccc(C)n3)cc(C)c2c1 | 26.3% (active) |
| O=C(O)Cc1cc(Cl)ccc1O | -4.5% |
| CCOC(=O)C1=C(C)NC(=O)NC1c1coc2cc(C)cc(C)c2c1=O (configuration not stated) | -8.18% |
| CN(C)CCCCN1CCc2c(n(C)c3ccccc23)C1=O | -2.05% |
| Cc1ccc(S(=O)(=O)Oc2cc(N)c3c(n2)CCC3)cc1 | -21.4% (active) |
| Cc1ccc(N=Nc2ccc(N)cc2C)c(S(N)(=O)=O)c1 | 23.9% (active) |
| O=C(O)C(Cc1ccc([N+](=O)[O-])cc1)=NO | 0.35% |
| Cc1cc(Nc2ccc(N=Nc3ccc(O)c4ncccc34)cc2)nc(C)n1 | 7.41% |
| O=S(=O)(O)c1cc(O)c2c(N=Cc3ccccc3O)cc(S(=O)(=O)O)cc2c1 | -9.52% |
| O=C(O)C=C(C(=O)O)C12CCN3CC4=CCOC5CC(=O)NC1C5C4CC32 (configuration not stated) | 20.4% (active) |
| C=CCSc1nc2c(N)ncnc2n1C1OC(CO)C(O)C1O (configuration not stated) | -7.69% |

| SMILES | hERG blockade |
| --- | --- |
| O=S(=O)(c1ccc2ccccc2c1)N1CCN(S(=O)(=O)c2ccc3ccccc3c2)CC1 | -1.84% |
| O=C(O)CCNc1ncnc2nc[nH]c12 | 14% |
| NCCSCCc1ccccc1 | -4.22% |
| CCOC(=O)C(C)(C)C(O)C(C)C (configuration not stated) | 16.9% |
| Nc1nccc(Nc2ccc(S(N)(=O)=O)cc2)n1 | 20.2% (active) |
| O=C(O)CSC1=NCCN1 | -1.36% |
| CC(C)Oc1cc(O)c2c(c1)OCC=C2CCC(=O)O | 16% |
| S=C1SCN(C2CCCCCCCCCCC2)CN1C1CCCCCCCCCCC1 | 0.139% |
| C(=NNc1ccccn1)c1cccnc1 | 20.3% (active) |
| Cc1c(Cl)cc(C(C)(C)C)c(O)c1Cc1c(C)c(Cl)cc(C(C)(C)C)c1O | 0.223% |
| CC(=N[O-])C(C)=N[O-].CC(=N[O-])C(C)=N[O-].C[CH-]C(C)O.[Co].c1ccncc1 | -3.56% |
| O=C(O)CC1(CC(=O)O)Nc2ccccc2SC1=O | -18.2% |
| c1ccc2c(c1)C(=Nc1ccc(N=C3c4ccccc4-c4ccccc43)cc1)c1ccccc1-2 | 6.51% |
| OCCN(CCO)c1ncnc2nc[nH]c12 | 9.05% |
| Clc1ccccc1NN(Cc1ccncc1)c1ccccc1Cl | 9.21% |
| Oc1ccc2ccccc2c1C=Cc1ccc2c(Br)cc(Br)c(O)c2n1 | 11% |
| Cc1c2ccccc2c(CSC(=N)N)c2ccccc12 | 103% (active) |
| NC(=O)C1CCCNC1 (configuration not stated) | -2.06% |
| O=C(O)C(Br)C(Br)c1ccccc1[N+](=O)[O-] (configuration not stated) | -1.11% |
| O=C(O)C1CCCCC1C(=O)Nc1nc2ccccc2[nH]1 (configuration not stated) | 28.5% (active) |
| CC(=NCC(=O)O)c1ccccc1 | -2.03% |
| OCC(CCc1c[nH]c2ccccc12)c1c[nH]c2ccccc12 (configuration not stated) | 53.3% (active) |
| Cc1cccc(CNc2ncnc3[nH]ncc23)c1 | -7.57% |
| CCN(CCO)CC1CCCC2CCCCC21 (configuration not stated) | -6.41% |
| COc1ccc(C=C(C#N)C(N)=O)cc1OC | 4.46% |
| CN(C)Cc1cc(C(C)(C)C)cc(CN(C)C)c1O | 6.58% |

| SMILES | hERG blockade |
| --- | --- |
| O=C1c2ccccc2C(=O)N1CCCSc1ccccc1 | 23.2% (active) |
| O=C(O)CN(CCN(CC(=O)O)CC(=O)O)CC(=O)O.[Cu+2] | 1.62% |
| NC(N)=NC(CC(=O)O)c1ccccc1 (configuration not stated) | 10.4% |
| Cc1cc(Cl)ccc1Nc1sc(C(=O)c2cc3cc(Cl)ccc3o2)c(N)c1C#N | 24% (active) |
| CCCn1cnc2c(SCC(=O)O)nc(N)nc21 | 4.79% |
| Cc1ccc(S(=O)(=O)OC2CCN(C)CC2)cc1 | -11.1% |
| O=C(O)CSc1nc2ccccc2[nH]1 | -15.3% |
| C=CCNS(=O)(=O)c1ncnc2nc[nH]c12 | -2.53% |
| O=S(=O)(O)CCCc1cccc2ccccc12 | -12.8% |
| Cc1cc2ccc(OC(=O)c3ccc(N=C(N)N)cc3)cc2oc1=O | 13.7% |
| NC(CC(=O)Nc1cc(C(F)(F)F)ccc1Cl)=NO | 15.2% |
| c1ccc2c(c1)c1ccccc1n2Cn1c2ccccc2c2ccccc21 | -38.4% (active) |
| O=C(SCc1cccc2ccccc12)c1ccc(Cl)cc1 | -11.8% |
| NC(=[SH+])[N-]N=Cc1ccccn1.O=S(=O)([O-])O.[Fe] | 8.22% |
| CC(=O)Nc1cc(CN2CCCCC2)c(O)c2ncccc12 | -2.13% |
| COc1cc(C(=O)O)c([N+](=O)[O-])c(OC)c1OC | 23.9% (active) |
| O=C(Cn1ccc(=O)[nH]c1=O)Nc1ccc(C(=O)O)c(O)c1 | -7.44% |
| CC12CCC(=O)C=C1CCC1C2C(O)CC2(C)C1CCC2(O)C(=O)CO (configuration not stated) | 14.3% |
| Oc1ccccc1CNCc1ccccc1O | 23.5% (active) |
| O=C1C2C3C=CC(C2C(=O)N1CN1CCSCC1)C1C2C(=O)N(CN4CCSCC4)C(=O)C2C31 (configuration not stated) | 7.62% |
| O=C(CC1(O)CCCCC1)OC1CCCC1 | -2.11% |
| Cn1c(=O)c2[nH]c(CCS)nc2n(C)c1=O | 5.6% |
| CC(=O)C1CCC2C1(C)CC=C1C23C=CC2(CC(O)CCC12C)C(C(=O)O)C3C(=O)O (configuration not stated) | 3.22% |
| Cn1c(=O)c2[nH]c(CS(=O)(=O)Cc3nc4c([nH]3)c(=O)n(C)c(=O)n4C)nc2n(C)c1=O | -2.72% |
| OCC1OC(n2cnc3c(SCc4ccccc4)ncnc32)C(O)C1O (configuration not stated) | 22.8% (active) |
| Cc1sc2ccccc2[n+]1CCC(=O)O | -12.2% |

| SMILES | hERG blockade |
| --- | --- |
| C[N+](C)(C)c1ncnc2c1ncn2C1CCCCO1 (configuration not stated) | -24.9% (active) |
| CC12CCC3c4ccc(O)cc4CCC3C1CC(=NO)C2O (configuration not stated) | -10.7% |
| Cc1cc(C)c2nc3c(c(C(O)C4CCCCN4)c2c1)CCC3=Cc1ccc(Cl)cc1 (configuration not stated) | 8.84% |
| Nc1ccccc1N=Nc1c(S(=O)(=O)O)cc2cc(S(=O)(=O)O)cc(O)c2c1O | 21.5% (active) |
| Nc1nc(N)nc(CCCCc2nc(N)nc(N)n2)n1 | 8.11% |
| N=C(N)c1ccc(-c2ccc(-c3ccc(C(=N)N)cc3)o2)cc1 | 38.8% (active) |
| CC(Br)C(=O)c1ccc2cc(Br)c3ccccc3c2c1 (configuration not stated) | 8.72% |
| CC(=NS(=O)(=O)c1ccc(Cl)c(Cl)c1)OCC(C)(C)C | 21.3% (active) |
| C[N+](C)(C)CC(=O)NN=Cc1c(O)ccc2ccccc12 | -4.06% |
| NC(CSCc1ccc(I)cc1)C(=O)O (configuration not stated) | 8.02% |
| Oc1ccc(CNCc2ccccc2)c2cccnc12 | 7.55% |
| NNC(=O)c1ccc(OCc2nc3ccccc3[nH]2)cc1 | 0.772% |
| O=C(O)C=CC(=O)Nc1ccccn1 | 5.5% |
| CC(CCC(=O)O)C(=O)O (configuration not stated) | 2.86% |
| Fc1cccc(CSc2ncnc3c2ncn3C2CCCS2)c1 (configuration not stated) | 12.5% |
| CC(C)C(N)(C(=O)O)c1ccccc1 (configuration not stated) | -5.81% |
| CN1CCCCC1CCN1c2ccccc2Sc2ccc(S(C)=O)cc21 (configuration not stated) | 16.5% |
| CC(C)(CC1(C)NC(=O)NC1=O)OCc1ccccc1 (configuration not stated) | -10.8% |
| CN(C)CCC(C(=O)C(C)(C)C)c1ccccn1 (configuration not stated) | -9.42% |
| Oc1ccc(Cc2cc(Cl)cc(Cl)c2O)cc1Cl | 45.1% (active) |
| CC1(C(=O)O)CCCC1C(=O)O (configuration not stated) | 0.951% |
| Cc1ncc(CSc2ccccc2N)c(CO)c1O | -7.6% |
| NS(=O)(=O)c1ccc(N=Nc2ccc[nH]c2=O)cc1 | 16% |
| CN(C)CCNc1ccccn1 | 5.77% |
